Results as given in ChEMBL document CHEMBL4513216, “Probing the Open Global Health Chemical Diversity Library for Multistage-Active Starting Points for Next-Generation Antimalarials” (ACS Infect Dis, 2020).
Screen size: about 68,000 compounds; about 2,700 (4%) showed an effect of 50% or more. Only a selection was taken, and strong results are over-represented in it overall.

These compounds were tested on Plasmodium berghei (assay: Screen against P. berghei liver stage (PbLuc), transformed with Luciferase, at 2uM). Settings: tested at 2 uM.
Type: functional, HepG2
`Cc1ccc(NC(=O)N(C)C)c(C(=O)OCC(=O)NC(C)C(C)C)c1` (configuration not stated) was tested, and the INHIBITION was 20.34%. With `CN(C)CC(=O)N1Cc2nc(C(=O)NCc3ccncc3)oc2C1` the INHIBITION was 52.08%. Compound `CC(=O)N(C)CC(=O)NCC1(c2cccc(C)c2)CCCC1` has an INHIBITION of 54.29%. `Cc1ccc(N2CC3(COCCN(Cc4cccnc4)C3)OCC2=O)s1` (configuration not stated) was tested, and the INHIBITION was -5.44%. Work on `O=c1[nH]c2cn(-c3cccc(F)c3)c(=O)n2n1Cc1ccc(Cl)cc1` yielded an INHIBITION of 5.87%. For `CC(C)(CNc1ccc(S(=O)(=O)C(F)F)cc1)N1CCOCC1`, the INHIBITION was 5.02%. `O=c1[nH]nc(C2CC2)n1-c1cccc(Cl)c1` was tested, and the INHIBITION was -21.72%. `CC(c1ccc(F)cc1)N1CCN(Cc2nccn2C)CC1` (configuration not stated) gave an INHIBITION of 5.09%. With `Cc1csc2ncc(-c3ccnc(N4CCN(C)CC4)n3)c(=O)n12` the INHIBITION was -23.11%. `CCC(C(=O)NC(C)(C)C)n1ccc2ncccc2c1=O` (configuration not stated) showed an INHIBITION of 8.09%. Compound `CCn1nccc1CNC(=O)C1CCCC1` has an INHIBITION of -56.08%. With `CC1(C)CC(=O)N(CC(=O)Nc2ccon2)c2ccccc21` the INHIBITION was 40.97%. Compound `O=C(c1ccncc1F)N1CC[C@@H]2OC(COCC3CC3)CC[C@@H]21` (some centres not stated) has an INHIBITION of 27.08%. For `Cc1cc(N2CCN(C(=O)c3cnn(C(C)C)c3)CC2)cc(C)n1`, the INHIBITION was 44.95%. `CCC(=O)Nc1nnc(CCOc2ccc(OC)cc2)s1` was tested, and the INHIBITION was -14.16%. `O=C(O)c1cc2c(nc1N1CCOCC1)CCN(C1CCOC1)CC2` (configuration not stated) showed an INHIBITION of -51%. `O=C(C1CCCC1)N1C[C@@H]2CCNC[C@@H]21` showed an INHIBITION of 34.79%. With `Cc1cc(-c2cnc(N3CCOCC3)nc2-c2ccc(C)s2)on1` the INHIBITION was 8.09%. Work on `CN(Cc1ccccn1)C(=O)[C@]12COC[C@H]1CN(Cc1cnn(C)c1)C2` yielded an INHIBITION of 0.3%. Work on `CN(C)C[C@@H]1OC[C@H]2CN(Cc3ccoc3)CC[C@H]21` yielded an INHIBITION of 0.13%. Compound `Cc1cccc(NC(=O)c2cccc(OCc3nnnn3C)c2)n1` has an INHIBITION of -85.14%. `COc1ccc(CCN2C(=O)O[C@@H]3CN(C)C[C@@H]32)cc1` gave an INHIBITION of -7.29%. Work on `O=C(Cc1ccccn1)N1CCN(CC2CC2)c2ncccc2C1` yielded an INHIBITION of 16.87%. In the case of `CC(C)NC(=O)N1CCCCC1c1nnc2n1CCNC2` (configuration not stated), the INHIBITION is reported as -15.93%. `CC(C)c1noc(CN2CCN(C(=O)c3cccnc3O)CC2)n1` gave an INHIBITION of -2.82%. With `c1ccc(-c2ccc(C3CNCCO3)nc2)cc1` (configuration not stated) the INHIBITION was 36.92%. For `Cc1ccc(CN2CCC3(CCC(C(=O)N(C)C)O3)CC2)o1` (configuration not stated), the INHIBITION was 5.14%. Compound `COc1cccc2c1OCC(C(=O)NCCn1nc(C)c(Cl)c1C)C2` (configuration not stated) has an INHIBITION of 24.36%. With `COCc1nc2nc(O)c3c(n2n1)NC(=O)CC3c1ccc(SC)cc1` (configuration not stated) the INHIBITION was -19.97%. Compound `CCc1ccc(CN2CCc3ncnc(N4CCOCC4)c3CC2)o1` has an INHIBITION of -21.37%. In the case of `Cc1cccc(N2CCN(CCC(=O)NCc3nnc[nH]3)CC2)c1`, the INHIBITION is reported as 71.67%. `Cc1nc2c(c(NC(C)C)n1)CCN(C1CCOCC1)CC2` was tested, and the INHIBITION was 53.44%. Work on `O=C(NCc1nc[nH]n1)c1cc(COc2cccc(F)c2)[nH]n1` yielded an INHIBITION of 10.22%. With `CCCn1nc2c(cc1=O)CN(Cc1nc(C)c(C)o1)CC2` the INHIBITION was 44.43%. `Cc1cc(C2CCC2)nc(N2CCN(Cc3nccn3C)CC2)n1` was tested, and the INHIBITION was 35.46%. In the case of `COc1cc(OC)c(C2CC(=O)Oc3cc(C)[nH]c(=O)c32)c(OC)c1` (configuration not stated), the INHIBITION is reported as 14.96%. Compound `COc1cccc(CCC2CCCN(C(C)=O)C2)c1` (configuration not stated) has an INHIBITION of 79.21%. For `COCCN1C(=O)[C@@H]2CC[C@H]1CN(c1ncccn1)C2`, the INHIBITION was 57.34%. For `CN(Cc1ccccc1)CC(O)Cn1cnc2cc(F)ccc2c1=O` (configuration not stated), the INHIBITION was -75.13%. Compound `O=C(C1CCC2(CCN(c3nncs3)CC2)C1)N1CCCC1` (configuration not stated) has an INHIBITION of 58.08%. In the case of `Cc1cccc2nc(CN3CCCC3Cn3cncn3)cn12` (configuration not stated), the INHIBITION is reported as 78.28%. `Cc1cn(CCn2ccnc2-c2sccc2C)nn1` showed an INHIBITION of 59.08%. For `CC(NC(=O)NCC1(c2ccc(F)cc2)CC1)c1nncn1C` (configuration not stated), the INHIBITION was -7.13%. Work on `N#Cc1ncn(CCC(=O)Nc2ccc(Cl)cc2F)n1` yielded an INHIBITION of 5.52%. Work on `CN1CCN(Cc2cccc(NCc3ncc[nH]3)c2)CC1` yielded an INHIBITION of 8.37%. With `CN(CCCc1ccccc1)C(=O)c1cn2c(n1)CNCC2` the INHIBITION was -12.28%. Compound `c1ccc(CCCN2CCN(CCn3cncn3)CC2)cc1` has an INHIBITION of 76.6%. Work on `CS(=O)(=O)c1cc(Cl)cnc1C1CCN(C(=O)C2CCOCC2)CC1` yielded an INHIBITION of -33.32%. Work on `CCc1nc(CN2CCOC(CN(CC)c3cccnn3)C2)cs1` (configuration not stated) yielded an INHIBITION of -24.11%. Work on `CCc1ccc(C(=O)N2CCCC(CNS(C)(=O)=O)C2)o1` (configuration not stated) yielded an INHIBITION of -23.94%. `Cc1cc(NCCCNS(C)(=O)=O)nc2ccccc12` was tested, and the INHIBITION was 20.88%. For `O=C(Nc1c(N2CCCC2)cccc1N1CCCC1)c1cnccn1`, the INHIBITION was 19.33%.
